# This is a sample that favours compounds with a hit; in the whole collection about 3.6% have one here.
# mHTT CaM bind: disrupts binding of mutant huntingtin to calmodulin; P42858; AlphaScreen His-mHTT/GST-CaM binding, luminescence; inhibition, % at 15 µM; 190,000 tested, 3.6% active; AID 1671202
# Pf apPOL block: Pf-apPOL DNA polymerase inhibition | Recombinant Pf-apPOL, molecular beacon fluorescence, 1.5 h | inhibition, % at 10 µM | 210,000 tested, 0.25% active | AID 1794808
# Numbers stand for hits; n = inactive; x = no result shown; + = active, no number; ! = repeats disagree. Cut-off read from the data, not from the text of the source: active = inhibition above about 50%; inactive = the rest.
SMILES,mHTT CaM bind,Pf apPOL block
COc1cccc(-c2noc(C3CCCN3C(=O)Nc3ccc(F)c(Cl)c3)n2)c1 (stereo not given),58,n
COc1ccc(-c2ccc(CN3C(CC(C)C)C(=O)N(Cc4cn(Cc5ccco5)nn4)CCS3(=O)=O)cc2)cc1OC (stereo not given),n,n
O=C(CCC(=O)N1CC2CCCN2c2ccccc21)NCc1ccc2c(c1)OCO2 (stereo not given),n,n
Cc1ccc(OCC(=O)Nc2ccc(C(C)C)cc2)cc1,n,n
N#CC1=C(N)OC2=C(CCCC2)C1c1ccc(F)cc1 (stereo not given),n,n
CCCc1cc(=O)n2[nH]c(Cc3ccccc3)c(-c3ccccc3OC)c2n1,n,n
COc1cccc(CNC(=O)C2CCc3nc(N4CCOCC4)ncc3C2)c1 (stereo not given),n,n
Cn1nc(-c2nc(C3CC3)no2)c2c1CCN(S(C)(=O)=O)C2,n,n
COc1ccc(NC(=O)CN(c2ccc(C)cc2C)S(C)(=O)=O)cc1OC,n,n
O=c1oc(=O)n(Cc2ccc(Cl)c(Cl)c2)c2ccccc12,99,n
O=C(c1cc(-c2ccc(F)cc2)n[nH]1)N1CCN(c2ccc(-c3ccccn3)nn2)CC1,100,n
CCN(CC)c1ccc(NC(=O)C2CCCCC2)c(N(CC)CC)n1,x,n
O=C(NCCc1c[nH]c2ccccc12)C1CCN(c2ccncc2)CC1,n,n
Cc1cc(C=C2C(=O)NC(=O)NC2=O)c(C)n1-c1ccc(Cl)c(Cl)c1,n,n
COc1ccccc1NS(=O)(=O)c1ccc2[nH]c3c(c2c1)CCCC3,81,n
Cc1ccnc(NC(=O)C2CCCN(c3cc(-n4cccn4)ncn3)C2)c1 (stereo not given),n,n
COC(=O)c1ccc(NC(=O)C2CC(=O)N(CCc3c[nH]c4ccc(F)cc34)C2)cc1 (stereo not given),59,n
C=CCn1c(=O)c(C(=O)Nc2ccccc2)c(O)c2ccccc21,n,n
COc1ccc(Cl)cc1C(=O)O/N=C1\C=C(C(C)C)C(=O)C=C1C,+,n
COc1cccc(C(=O)N2CCCn3nc(-c4cccc(Cl)c4)cc3C2)c1OC,n,n
COc1ccc2c(c1)C1C=CCC1C(c1ccc([N+](=O)[O-])cc1)N2 (stereo not given),94.9,n
O=C(O)C1Nc2cc(Cl)cc(Cl)c2C2C=CCC12 (stereo not given),99.0,n
CC(C)Oc1ccc(CN2CCc3nc(Nc4ccc5c(c4)OCCO5)ncc3C2)cc1,72,n
CCC(=O)N(C)CC(=O)N1N=C(c2cccs2)CC1c1ccccc1 (stereo not given),n,n
CCCc1cc(=O)[nH]c(SCC(=O)NCCSCc2ccco2)n1,x,n
SMILES,mHTT CaM bind,Pf apPOL block
O=C(Nc1ccccc1Cl)c1ccc(Br)c(S(=O)(=O)N2CCCCCC2)c1,n,n
Cc1ccc(C(=O)Nc2cc(-c3cccs3)no2)cc1,n,n
COc1ccc(C2=CC(c3ccccc3)SC(N)=N2)cc1 (stereo not given),n,x
CCc1cc2c(=O)c(-c3nc4ccccc4n3C)c(CCCC(=O)O)oc2cc1O,n,n
CCOc1ccc(CN2CCc3nc(Nc4ccc5c(c4)OCO5)ncc3C2)cc1OC,n,n
CC1CCN(CC2CCN(S(=O)(=O)c3ccc(Br)cc3)CC2)CC1,n,n
Cc1ccccc1-n1nc2c(c1NC(=O)/C=C/c1ccccc1)CSC2,81,n
COCCNC(=O)c1ccc(C(C)C)cc1,n,67
CCN(CC)CCC(c1cc(OC)c(OC)c(OC)c1)c1c(OC)cc(OC)c2c1OC(=O)CC2c1ccc(N(C)C)cc1 (stereo not given),69.3,n
COc1cc(C(=O)Nc2c3c(nn2-c2ccccc2)CSC3)c([N+](=O)[O-])cc1OC,n,n
CC(CC(=O)N1CCN(c2cccc(Cl)c2)CC1)c1ccccc1 (stereo not given),n,n
COc1ccccc1CNC(=O)C1CCc2nc(N3CCOCC3)ncc2C1 (stereo not given),n,n
O=C(Nc1ccccc1F)N1CCC2(CC1)Nc1ccccc1-n1cccc12,50,n
COc1cccc(C2Sc3ccccc3NC3=C2C(=O)c2ccccc23)c1 (stereo not given),76.0,n
CC(C)CC(C(=O)Nc1cccc(O)c1)N1C(=O)c2ccccc2C1=O (stereo not given),n,n
Nc1nc(NC(=O)C(Cl)(Cl)Cl)nn1-c1ccccc1,85,n
CCOCCCNC(=O)CN1C(=O)/C(=C/c2ccccc2C)Sc2ccccc21,n,74
CC1(C)C2CCC1(C)C(OCC(O)CN1CCN(c3cccc(Cl)c3)CC1)C2 (stereo not given),99.0,n
COc1ccc(C(C[N+](=O)[O-])c2c[nH]c3ccccc23)cc1 (stereo not given),n,n
COc1ccc(C2OC(=O)C3(CCCCC3)C(=O)C2(C)C)cc1OC (stereo not given),n,n
O=C(Cc1ccc([N+](=O)[O-])cc1)N1CCN(c2ccccn2)CC1,n,n
Cc1ccc(CNC(=O)CN(C)S(=O)(=O)c2ccc3[nH]c4c(c3c2)CCCC4)cc1,n,n
CC(=O)c1cccc(NC(=O)N2CC(C)C(c3nc(-c4ccccc4)no3)C2)c1 (stereo not given),n,n
COc1ccc(Nc2ncc3c(n2)CCN(Cc2cc(OC)c(OC)cc2OC)C3)cc1,n,n
O=C(Cn1ccc2ccccc21)NCCn1nc(-c2cccnc2)ccc1=O,n,n
SMILES,mHTT CaM bind,Pf apPOL block
Cc1cccc(-n2ccnc2SCC(=O)Nc2ccc(Cl)c(Cl)c2)c1C,95,n
O=C(CN(C1CCCCC1)S(=O)(=O)c1ccc(Br)cc1)NC1CC1,n,n
COc1ccc(-c2nnc(NC(=O)CCCS(=O)(=O)Cc3ccccc3)o2)c(OC)c1,n,n
CCN1CCC2(CC1)N=C(c1ccccc1O)CC(c1cccc(OC)c1O)N2 (stereo not given),n,n
Cc1ccsc1C(O)CNS(=O)(=O)Cc1ccccc1Cl (stereo not given),n,n
COc1ccc(OC)c(Nc2ncc3c(n2)CCN(Cc2ccccc2OC)C3)c1,59.4,n
CCN1C(=O)NC(=O)/C(=C/c2cn(CCOc3ccc(F)cc3)c3ccccc23)C1=O,n,n
Cc1ccc(N(CC(=O)Nc2ccc(F)cc2)S(C)(=O)=O)c(C)c1,n,74.5
O=C(CN1C(=O)/C(=C/c2ccc(C(F)(F)F)cc2)Sc2ccccc21)NCc1ccccn1,n,n
CC(C)n1cc(C2=CCN(C(=O)Nc3ccc4c(c3)OCCO4)CC2)c2cccnc21,60.9,n
COc1ccc(OC)c(NS(=O)(=O)c2ccc3[nH]c4c(c3c2)CCCC4)c1,71,n
O=C(CN1CCc2ccccc2C1C(=O)N1CCCCC1)Nc1ccc(F)cc1Cl (stereo not given),68,n
COc1ccc(S(=O)(=O)N2CC=C(c3cn(C)c4ncccc34)CC2)cc1Cl,n,n
COc1ccc(CNC(=O)Cn2nc([N+](=O)[O-])c(Cl)c2C)cc1,n,n
COc1ccc(Cn2c(SC)nc3c(sc4ccccc43)c2=O)cc1,n,n
CCOc1ccc(C(=O)Nc2nc3ccc([N+](=O)[O-])cc3s2)cc1,n,n
Cc1nc(NC(=O)C2CCCN(c3ccc(-n4cccn4)nn3)C2)sc1C (stereo not given),94.0,n
Cc1ccc(NC(=O)C2CC(=O)N(CCc3c[nH]c4ccc(Cl)cc34)C2)cc1C (stereo not given),100,n
CN(C)S(=O)(=O)c1ccc(C(=O)Nc2nc(-c3cccs3)cs2)cc1,n,n
COc1ccc(OC)c(NC(=O)c2c(NCc3cccnc3)sc3c2CCCC3)c1,69.0,n
Cc1cccc(CNC(=O)c2nn(C)c3c2CN(C(=O)C2CCC2)CC3)c1,n,n
COc1ccc(OC)c(N2CCN(Cc3cccc(C)c3)C(C)C2=O)c1 (stereo not given),62.3,n
O=C1NCCCn2cc(S(=O)(=O)NCc3ccccc3F)cc21,n,n

# Screening data from PubChem.
